The entries come from a sample that favours hits as a whole.
GIRK2 activ: activators of human GIRK2 potassium channels. HEK293-GIRK2 thallium flux, Thallos fluorescence, MPD. G protein-activated inward rectifier potassium channel 2 (Homo sapiens), P48051. AID 1259325, 2017. calls only for hits at 25 µM. 63,000 tested, 0.05% active; call rule not given here
Target sequence (P48051 whole entry, looked up): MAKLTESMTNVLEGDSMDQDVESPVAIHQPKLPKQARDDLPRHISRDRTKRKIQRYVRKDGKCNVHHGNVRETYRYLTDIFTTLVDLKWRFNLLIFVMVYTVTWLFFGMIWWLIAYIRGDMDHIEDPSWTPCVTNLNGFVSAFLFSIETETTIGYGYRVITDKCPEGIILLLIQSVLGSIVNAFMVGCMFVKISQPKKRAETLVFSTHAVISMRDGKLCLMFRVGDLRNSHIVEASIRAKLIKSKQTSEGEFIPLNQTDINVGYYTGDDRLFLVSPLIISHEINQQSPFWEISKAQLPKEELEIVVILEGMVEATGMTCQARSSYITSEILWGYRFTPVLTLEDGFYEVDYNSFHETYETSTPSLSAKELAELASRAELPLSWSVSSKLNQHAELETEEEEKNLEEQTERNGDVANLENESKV
Numbers without * were called inactive; i = inactive; + = active, no number.

SMILES | GIRK2 activ
CCOC(=O)c1c(S(=O)(=O)N2CCN(c3ccc(Cl)cc3)CC2)n[nH]c1C | i
Nc1nc(-c2ccc(F)cc2)c(-c2ccc3ncccc3n2)s1 | i
COCCCNC(=O)CSc1nc(-c2cccc(F)c2)[nH]c1-c1ccccc1 | +
CSc1ccc(CNC(=O)c2nnn(-c3ccccc3C)c2-c2ccncc2)cc1 | i
COC(=O)N1CCc2ccc(Br)cc2C1C(=O)Nc1nccs1 (stereo not given) | +
O=C(c1ccc(Br)o1)N1CCC(Oc2ccc(Cl)cn2)CC1 | i
CCN(CC)c1ccc(-c2noc(CN3CCN(c4ccccc4Cl)CC3)n2)cn1 | i
N#Cc1ccc(Cl)cc1NC(=O)c1cnn2c1OCCC2 | i
CC(=O)Nc1ccc(S(=O)(=O)Nc2cnoc2)cc1 | i
O=C(CN1CCN(C(=O)c2cc(-c3ccco3)[nH]n2)CC1)c1ccco1 | i
Cc1c(C(=O)Nc2nnc(-c3ccsc3)o2)cnn1-c1ccccc1 | i
CC1C(=O)N2CCCc3cc(NC(=O)C(=O)NCC(O)(c4ccccc4)C4CC4)cc1c32 (stereo not given) | +
Cc1cc(C)n(-c2ncc(NC(=O)Nc3ccc(Cl)c(C(F)(F)F)c3)cn2)n1 | i
CN1CCN(c2ncc(NC(=O)Nc3ccc(Cl)c(C(F)(F)F)c3)cn2)CC1 | +
O=C(CCc1c[nH]c2ccccc12)N1CCC2(CC1)OCCO2 | i
Cn1cc(NC(=O)N2CCCc3ccccc32)c2ccccc21 | i
Cn1c(SCC(=O)NCc2ccccc2)nnc1-c1cccn(C)c1=O | i
COc1cccc(CNC(=O)Cn2cnc3c(-c4ccc(C)cc4)nsc3c2=O)c1OC | i
CCOC(=O)Cn1c(=O)c2c(nc3n(-c4ccccc4OC)c(-c4ccccc4)cn23)n(C)c1=O | i
Cc1ccccc1C(=O)NC1CCN(C(=O)c2cc(-c3cccs3)[nH]n2)CC1 | i
Cc1nc(-n2nc(C3CC3)cc2NC(=O)C2CC2)[nH]c(=O)c1C | i
CC1CCN(c2nccnc2Oc2ccc(C(=O)NCc3ccc(F)cc3)cc2)CC1 | i
COc1coc(C(=O)NCc2ccccc2)cc1=O | i
O=C(NCC(c1cccs1)N1CCOCC1)C(=O)Nc1ccc2c(c1)OCCO2 (stereo not given) | i
O=C(c1cc(=O)c(OCc2ccccc2)co1)N1CCCCCC1 | i
SMILES | GIRK2 activ
CCOc1ccc(/C=C/C(=O)Nc2cc(C)cc(C)c2)cc1 | i
COC(=O)c1ccccc1NC(=O)c1nnn(-c2ccccc2)c1-c1ccccn1 | i
N#Cc1ccc(C(=O)c2cnn(-c3ccc(F)cc3)c2N)cc1 | i
CCOc1ccc(-c2nc(SCC(=O)NCCCOC)c(-c3ccccc3)[nH]2)cc1OC | i
O=C(C1CC=CCC1)N1CCC(CSc2ccccn2)CC1 (stereo not given) | i
Cc1ccc(NC(=O)C(=O)NCC(O)(c2ccccc2)C2CC2)cc1N1CCCC1=O (stereo not given) | i
Cc1cccc(NC(=O)N2CCC(Cn3ccnc3)CC2)c1 | i
CSc1ccccc1NC(=O)C(=O)NCC1(CO)CC1 | i
COCCNC(=O)CSc1nc(-c2ccc(C)cc2)[nH]c1-c1ccccc1 | i
Cc1cn2nnc(C(=O)Nc3ccc(OC(F)(F)F)cc3)c2c(=O)[nH]1 | i
COc1cc(OC)c(NC(=O)c2nnn(-c3ccccc3C)c2-c2ccncc2)cc1Cl | +
O=C(c1cc(C2CC2)on1)N1CCN(CCn2cccn2)CC1 | i
COc1ccc(N2CC(c3nc4ccccc4n3Cc3ccc(Cl)cc3)CC2=O)cc1 (stereo not given) | i
COc1ccccc1CNC(=O)c1nnn(-c2ccc(C)cc2)c1C(C)C | i
C[C@@H](O)CCC[C@@H](O)/C=C/[C@H]1C(O)CC(O)C1CCCCCCC(=O)O (stereo not given in full) | i
O=C(CSc1ncccc1-c1nc2ccccc2[nH]1)NCC1CCCO1 (stereo not given) | i
Cc1ccc(-c2nn(-c3ccccc3)cc2C2CC(c3ccco3)=NN2C(=O)CNCCO)cc1 (stereo not given) | i
COC(=O)N1CCc2ccc(F)cc2C1C(=O)Nc1cccc(C)n1 (stereo not given) | i
COc1ccc(S(=O)(=O)N2CCCOC2CNC(=O)C(=O)NCCC(C)C)cc1OC (stereo not given) | i
Cc1ccccc1OCC(=O)NC1CCCC(OC(=O)Nc2ccccc2)C1 (stereo not given) | i
CCNC(=O)NCCS(=O)(=O)N1CCc2ccccc21 | i
COc1cccc(COc2cn(C)c(C(=O)NCCc3ccccc3OC)cc2=O)c1 | i
COc1ccc(NC(=O)CSc2ncnc3nc(N4CCc5ccccc5C4)sc23)cc1OC | i
COCCCNC(=O)CSc1nc(-c2ccccc2)[nH]c1-c1ccc(OC)cc1 | i
COc1ccc(NC(=O)Cn2cnc3sc(-c4nc(-c5cccc(C)c5)no4)c(C)c3c2=O)cc1 | i
SMILES | GIRK2 activ
CC(Cn1nc(-c2cccs2)ccc1=O)C(=O)NCC(F)(F)F (stereo not given) | i
COc1cccc(CNC(=O)c2nnn(-c3ccccc3Cl)c2-c2ccncc2)c1 | i
CC(=O)c1ccc(N2CCN(C(=O)c3cnn4c3OCCC4)CC2)cc1 | i
COc1ccccc1-n1c(-c2ccccc2)cn2c3c(=O)n(CC(C)=O)c(=O)n(C)c3nc12 | i
COc1cc(/C=C2/SC(=S)N(c3ccccc3Cl)C2=O)ccc1O | +
CCOc1ccccc1NC(=O)N1CCN(c2cc(-n3cccc3)ncn2)CC1 | i
CSc1ccc(/C=C2\C=C(CC(=O)NCc3cccc(Br)c3)c3cc(F)ccc32)cc1 | i
Cc1ccccc1-n1nnc(C(=O)N2CCN(S(C)(=O)=O)CC2)c1-c1ccncc1 | i
O=C1CCSCC(C(=O)NCc2nc(-c3ccccc3)no2)N1 (stereo not given) | i
COc1cc(OC)cc(C(=O)NCC2CCN(C(=O)c3cccnc3)CC2)c1 | i
N#Cc1nc(/C=C/c2cccs2)oc1N1CCN(C(=O)c2cccs2)CC1 | i
COc1ccc(-c2nnc3n(CCCc4ccccc4)c4c(=O)n(C)c(=O)n(C)c4n23)cc1 | i
COc1ccc(NC(=O)c2cn(-c3cc(N(C)C)ncn3)cn2)cc1OC | i
COc1cc(/C=C2\SC(=S)N(c3cccc(O)c3)C2=O)ccc1O | i
O=C(Cn1ccn2nc(-c3ccc(Cl)cc3)cc2c1=O)N1CCCCCC1 | i
O=C(NCC(c1cccs1)N1CCOCC1)C(=O)Nc1ccccc1F (stereo not given) | +
CCOC(=O)c1cn[nH]c1S(=O)(=O)N1CCN(c2cccc(C)c2)C(C)C1 (stereo not given) | +
NC(=O)COc1ccc2c(=O)c(-c3ccc(Cl)cc3)c(C(F)(F)F)oc2c1 | +
COC(=O)CNC(=O)c1sc2ncccc2c1-n1cccc1 | i
COC(=O)c1c(S(=O)(=O)N2CCN(c3cccc(Cl)c3)CC2)n[nH]c1C | +
COCCCNC(=O)CSc1nc(-c2ccc(F)cc2)[nH]c1-c1ccc(F)cc1 | +
CC(O)CNc1ncnc2[nH]ncc12 (stereo not given) | i
CCN(C(=O)Cn1nc2nc(Nc3ccc(F)cc3)ccn2c1=O)c1ccccc1 | i
COCCCn1c(C(=O)Nc2ccccc2Cl)cc2c(=O)n(C)c(=O)n(C)c21 | i
CCOC(=O)C1=C(C)N=c2s/c(=C/c3c(C)nn(C)c3C)c(=O)n2C1c1ccccc1 (stereo not given) | +
Cc1ccc(C)c(C(=O)NCCC(O)c2ccoc2)c1 (stereo not given) | i
CN(C)CC#Cc1cccc(C(=O)c2cnn(-c3ccc(F)cc3)c2N)c1 | i
O=C(Nc1nccs1)c1nnn(-c2ccccc2)c1-c1ccccn1 | i

Source: PubChem
